This note sets out measurements from PubChem BioAssay AID651626 (National Center for Advancing Translational Sciences (NCATS), 2012).

Unmarked numbers belong to inactive results.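 Rule for the calls: active = inhibition of at least 60% at 114 µM in the USP2 gel assay; inconclusive = inhibition from 30% up to under 60% at 114 µM; inactive = inhibition under 30% at 114 µM.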

The target in the assay is Ubiquitin carboxyl-terminal hydrolase 2 (Homo sapiens) (UniProt O75604). The assay is described as follows: Inhibitors of USP1/UAF1: SAR in USP2 diubiquitin SDS-PAGE gel assay. The following applies: USP2 K63 diubiquitin cleavage, SDS-PAGE gel densitometry; series mostly up to 114 µM; inhibition: at the top concentration. The source says: Deubiquitinating enzymes (DUBs) are a class of enzymes that can cleave isopeptide bond formed between the C-terminal carboxylate of ubiquitin and a lysine side-chain amino group on the target protein. Among them, ubiquitin specific proteases (USPs) constitute the largest DUB family. Human USPs are emerging as promising targets for pharmacological intervention because of their connection to a number of human diseases, including prostate, colon and breast cancer (1, 2), pediatric acute lymphoblastic leukemia (3), and familial cylindromatosis (4). The advantage of inhibiting USPs lies in the potential specificity of therapeutic intervention that can lead to better efficacy and reduce nonspecific side effects. In a collaboration between the University of Delaware and the NIH Chemical Genomics Center, a high-throughput screen assay was developed to screen for USP1/UAF1 inhibitors (5). […]
Ubiquitin carboxyl-terminal hydrolase 2 (Homo sapiens), sequence (O75604 whole entry, looked up): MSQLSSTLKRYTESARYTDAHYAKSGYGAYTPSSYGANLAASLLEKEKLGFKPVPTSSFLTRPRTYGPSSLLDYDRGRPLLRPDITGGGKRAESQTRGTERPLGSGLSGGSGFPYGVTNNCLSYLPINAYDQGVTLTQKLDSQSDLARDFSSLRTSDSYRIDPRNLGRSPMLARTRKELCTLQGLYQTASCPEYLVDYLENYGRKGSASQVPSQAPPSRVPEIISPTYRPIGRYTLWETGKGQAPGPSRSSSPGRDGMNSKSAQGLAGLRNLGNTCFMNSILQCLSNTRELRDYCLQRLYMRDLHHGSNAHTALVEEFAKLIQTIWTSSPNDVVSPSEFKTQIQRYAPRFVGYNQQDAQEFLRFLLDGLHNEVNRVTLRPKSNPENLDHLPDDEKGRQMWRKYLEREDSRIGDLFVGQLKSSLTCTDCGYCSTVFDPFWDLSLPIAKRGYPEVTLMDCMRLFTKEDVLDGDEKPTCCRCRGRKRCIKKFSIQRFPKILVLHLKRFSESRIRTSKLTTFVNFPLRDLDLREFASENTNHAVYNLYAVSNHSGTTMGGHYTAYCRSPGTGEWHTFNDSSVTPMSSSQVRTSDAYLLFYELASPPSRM
The inhibition assay contains 20 nM USP2, 2 microM K63 linked diubiquitin, and inhibitors at varied concentrations (0.08 microM - 114 microM). […] The intensity of the individual diubiquitin and monoubiquitin band was quantified using Quantity One 4.3.1 (Biorad, Hercules, CA). The percentage of the conversion was determined and used to calculate the reaction rate. […]
What is called inhibition is the drop in the measured response relative to a control, in per cent. `Cc1cnc(-c2ccccc2C(C)C)nc1NCc1ccc(-n2ccnn2)cc1`: the “inhibition” value was 8%.
